About 83,000 compounds went through this panel and 20% of them were active in at least one assay; those are over-represented in the sample as a whole.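 96-well plates, one dose, 48 hours. Percent growth reported; active if below 10.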 Unmarked numbers belong to inactive results. Calls of active or inactive are those of the source.
test system: HL-60(TB) leukemia; assay: NCI-60 one-dose screen, 48 h (100 = growth as untreated, 0 = no growth, -100 = all killed); conditions: 10 µM unless noted

| SMILES | growth |
| --- | --- |
| CCCC1OC(c2ccco2)OCC1CC (centres undefined) | 102% |
| COC1=C(C)C(=O)c2c(c(CCCl)c3n2CCC3O)C1=O (centres undefined) | 50.3% |
| Cc1ccc(C(NC(=O)c2ccccc2)c2ccc3cccnc3c2O)cc1 (centres undefined) | -21% (active) |
| COc1cccc(C2C3=C(COC3=O)N(CCO)c3cc4c(cc32)OCCO4)c1 (centres undefined) | -16.1% (active) |
